Source: PubChem (National Center for Advancing Translational Sciences (NCATS))
The list is not random: actives were taken first. Their share in the collection is about 7.5%.
Rab9 prom act – Rab9 promoter activation; Huh7 Rab9 promoter-luciferase reporter, luminescence, 24 h; Potency, µM (top dose mostly 9.22 µM), usual class: activators; hit rate 2.8% among 320,000; further: nearly all actives have a fitted effect of over 60% in size
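Luciferase signal after 10 min detection reagent at ambient indicates Rab9 promoter upregulation; stably transfected Huh7 cells were treated 24 h with compound in DMSO at 37 °C, 5% CO2.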
NPC1 prom act – activators of NPC1 promoter | Huh7 NPC1 promoter luciferase reporter, 24 h | Potency, µM (titrated, usually from 9.22 µM), usual class: activators | hit rate 2.4% among 320,000 | AID 485313; further: nearly all actives have a fitted effect of over 60% in size
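Luciferase expression driven by the NPC1 promoter was measured in stably transfected Huh7 cells after a 24 h compound incubation, using a luciferase reagent and a luminescence read.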
SMN2 splice enh – SMN2 splice variant enhancement | HEK293 SMN2-luciferase splicing reporter, luminescence, 30-36 h | Potency, µM (highest dose often 46.1 µM), usual class: activators | hit rate 2.8% among 210,000; further: nearly all actives have a fitted effect of over 55% in size
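qHTS luciferase splicing reporter: luminescence rises when SMN2 exon 7 is included in transfected HEK293 cells. Compound exposure lasted 30-36 h at 37C, with 4.5 mM final sodium butyrate as control, followed by a ONE-Glo read.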
FLuc counter – firefly luciferase modulation, counter-screen for miR-21 project | Potency, µM (top dose mostly 57.5 µM), actives largely listed as inhibitors | hit rate 6.9% among 360,000 | P08659 | purified FLuc, Km substrates, luminescence inhibition; further: nearly all actives have a fitted effect of over 55% in size
Target sequence (P08659 whole entry, looked up): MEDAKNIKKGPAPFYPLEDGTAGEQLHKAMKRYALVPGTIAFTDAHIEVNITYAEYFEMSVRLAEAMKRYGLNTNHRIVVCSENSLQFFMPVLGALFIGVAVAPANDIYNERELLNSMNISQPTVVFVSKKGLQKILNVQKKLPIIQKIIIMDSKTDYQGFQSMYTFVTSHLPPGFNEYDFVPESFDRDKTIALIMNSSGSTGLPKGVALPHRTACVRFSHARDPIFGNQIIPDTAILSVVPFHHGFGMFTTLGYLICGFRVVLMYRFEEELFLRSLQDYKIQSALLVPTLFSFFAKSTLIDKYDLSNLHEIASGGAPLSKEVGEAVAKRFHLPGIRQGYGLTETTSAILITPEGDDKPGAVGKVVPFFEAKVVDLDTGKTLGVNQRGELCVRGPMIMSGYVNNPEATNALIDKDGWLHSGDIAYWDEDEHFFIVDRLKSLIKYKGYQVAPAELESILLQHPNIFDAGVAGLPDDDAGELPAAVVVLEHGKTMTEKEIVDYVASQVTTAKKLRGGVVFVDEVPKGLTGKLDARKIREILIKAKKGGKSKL
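Biochemical qHTS of compounds, final roughly 60 µM downward over six points, against 10 nM purified firefly luciferase using Km concentrations of substrates (10 uM D-luciferin, 10 uM ATP) in Tris acetate pH 7.5 buffer; luminescence output.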
ELG1 genotoxic – induces genotoxicity in HEK293T cells with luciferase-tagged ELG1. HEK293T ELG1-luciferase reporter, luminescence, 16 h. Potency, µM (highest dose often 46 µM), hits mostly activators. hit rate 1.3% among 330,000. AID 504466; further: nearly all actives have a fitted effect of over 60% in size
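Reporter readout depends on ELG1 protein level, which increases with genetic stress. After 16 hr compound exposure at 37 °C, luciferase activity was quantified using ONE-Glo.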
Luc counter – counter-screen: inhibitors of Kinase-Glo firefly luciferase; Q27757; Kinase-Glo luciferase, ATP luminescence, 8 min; Potency, µM (doses to about 38.3 µM), most hits filed as inhibitors; hit rate 0.28% among 200,000; AID 1379; further: nearly all actives have a fitted effect of over 60% in size
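Light output from Kinase-Glo luciferase with luciferin and 10 uM ATP in 50 mM imidazole pH 7.2, KCl, MgCl2, Tween 20, BSA; compound pin-delivered, 8-min ambient incubation, then luminescence read.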
Large screens that a line does not name were inactive. The call rests on the fitted dose curve; in most records, active means well fitted curve in the direction sought with a large enough effect; inconclusive means small, poorly fitted or top-dose-only effect, or another doubt; inactive means no such curve, though single readings can be large; an effect the other way counts as inactive or inconclusive.

COc1ccc(NC(=O)CC2C(=O)N(c3ccc(C)cc3)C(=O)N2Cc2cccnc2)cc1 (stereo not drawn)	none (no result: Rab9 prom act, NPC1 prom act, SMN2 splice enh, ELG1 genotoxic, Luc counter)
CCOC(=O)c1c(NC(C)=O)c2c3c(sc2n1Cc1ccc(Cl)cc1)CCCC3	none (no result: Rab9 prom act, NPC1 prom act, ELG1 genotoxic, Luc counter)
Cc1cc(C)c2c(-n3cccc3)c(C(=O)NNS(=O)(=O)c3ccccc3)sc2n1	none
Cc1ccc(-n2nc(C)c3c(C(=O)Nc4ccc(C)cc4Cl)cc(C)nc32)cc1	none (no result: Rab9 prom act, NPC1 prom act, SMN2 splice enh, ELG1 genotoxic, Luc counter)
O=C(/C=C/c1cccc(Br)c1)c1ccc2c(c1)OCO2	FLuc counter 11µM, ELG1 genotoxic inconclusive (no result: SMN2 splice enh, Luc counter)
c1ccc2c(c1)CCN(c1nc3cc4c(cc3s1)OCO4)C2	Rab9 prom act 1.3µM, NPC1 prom act 1.6µM, SMN2 splice enh 2.2µM, FLuc counter 1.3µM, ELG1 genotoxic 0.46µM, Luc counter inconclusive
O=C(CSc1nnc(NC(=O)c2ccco2)s1)Nc1ccccc1Br	none (no result: SMN2 splice enh, Luc counter)
Cc1ccc(Cl)cc1NC(=O)Cn1ncc2c(C)n(Cc3ccccc3F)c(C)c2c1=O	none (no result: Rab9 prom act, NPC1 prom act, ELG1 genotoxic, Luc counter)
Cc1ccc(-c2[nH]nc3c2C(c2cccnc2)C(C#N)=C(N)O3)cc1 (stereo not drawn)	none (no result: SMN2 splice enh, ELG1 genotoxic, Luc counter)
CCc1cc2cc(C)cc(C)c2[nH]c1=S	FLuc counter inconclusive
CC(=O)Cc1nsc(NC(=O)c2ccc(-c3ccc(Cl)c(Cl)c3)o2)n1	FLuc counter 11µM
Cc1ccc(CSc2ccc(-c3cccs3)nn2)cc1	Rab9 prom act 2.82µM, NPC1 prom act 4.47µM, SMN2 splice enh 14.1µM, FLuc counter 2.13µM, ELG1 genotoxic 23.1µM
CCCS(=O)(=O)Nc1cccc(-c2cn3c(n2)SCC3)c1	none (no result: SMN2 splice enh, Luc counter)
CCN(CC)S(=O)(=O)c1ccc(NC2=NS(=O)(=O)c3ccccc32)cc1	none
CC(=O)OCCCN1c2ccccc2Nc2nnc(-c3ccccc3)cc21	Rab9 prom act 1.6µM, NPC1 prom act 1.8µM, SMN2 splice enh 14µM, FLuc counter 2.4µM, ELG1 genotoxic inconclusive
COc1ccc2c(c1)C(=O)[C@H](OC(=O)Nc1ccc(OC(F)F)cc1)[C@@H](c1ccc(OC)c(Br)c1)O2	none (no result: Rab9 prom act, NPC1 prom act, FLuc counter, ELG1 genotoxic)
O=C(N/C(=C\c1ccc(Br)cc1)C(=O)N1CCOCC1)c1ccc([N+](=O)[O-])cc1	none (no result: SMN2 splice enh, Luc counter)
COCCN(C(=O)C1CC1)c1nnc(-c2ccc(C)cc2)s1	FLuc counter inconclusive
O=C(Oc1ccc2c(c1)OCO2)c1cccs1	SMN2 splice enh inconclusive, FLuc counter 11µM
COc1ccc(NCC(=O)N/N=C/C=C\c2ccccc2)cc1	FLuc counter inconclusive
N/C(=N\OC(=O)CC1CCCCC1)c1ccc(Cl)cc1	FLuc counter 7.6µM, ELG1 genotoxic inconclusive (no result: SMN2 splice enh, Luc counter)
O=C(Nc1ccc(C(=O)N2CCCC2)cc1)c1ccc2c(c1)OCO2	Rab9 prom act inconclusive, NPC1 prom act inconclusive, FLuc counter 15µM, ELG1 genotoxic inconclusive, Luc counter 13µM
Cc1nc(NCCO)c2nc(-c3ccccc3)n(CC3CCN(C)CC3)c2n1	none (no result: Rab9 prom act, NPC1 prom act, FLuc counter, ELG1 genotoxic)
Cc1ccc(S(=O)(=O)N2CCCCC2)cc1NC(=O)c1ccc2ccccc2n1	FLuc counter 27µM
O=C(c1ccc(N2CCOCC2)cc1)c1cccs1	Rab9 prom act 1.1µM, NPC1 prom act 0.89µM, SMN2 splice enh 2.5µM, FLuc counter 1.9µM, ELG1 genotoxic inconclusive
COc1cccc(/C=N/Nc2nn3cnnc3c3ccccc23)c1	FLuc counter 11µM, Luc counter 3.5µM
O=C(NCCCNC(=O)c1cnccn1)c1ccc(Br)cc1	none (no result: SMN2 splice enh, Luc counter)
Cc1nc(Cl)sc1C(=O)Nc1ccc(C(C)(C)C)cc1	FLuc counter 10.7µM, ELG1 genotoxic inconclusive (no result: SMN2 splice enh, Luc counter)
CC1=C(C(=O)NCc2ccccc2C)C2(CCCCC2)OC1=O	none (no result: Rab9 prom act, NPC1 prom act, SMN2 splice enh, ELG1 genotoxic, Luc counter)
Cc1cc2ncc(-c3cccc(Cl)c3)cn2n1	Rab9 prom act inconclusive, NPC1 prom act inconclusive, SMN2 splice enh inconclusive, FLuc counter inconclusive
CC(=O)N1c2ccc(S(=O)(=O)NCCC(=O)Nc3ccc(Br)c(C)c3)cc2CC1C (stereo not drawn)	none (no result: Rab9 prom act, NPC1 prom act, SMN2 splice enh, ELG1 genotoxic, Luc counter)
COc1ccc(-n2cnc3cc(NCc4cccs4)ccc32)cc1	NPC1 prom act inconclusive, FLuc counter 15µM
O=C(COC(=O)c1ccccc1NCCO)Nc1cc(C(F)(F)F)ccc1N1CCOCC1	none (no result: SMN2 splice enh, Luc counter)
C[C@@H](C(=O)OCn1nnc2ccccc2c1=O)N1C(=O)C2CCCCC2C1=O (stereo partly drawn)	none
O=C(Nc1nc(-c2ccccc2)cs1)c1cccs1	Rab9 prom act 3.55µM, NPC1 prom act inconclusive, FLuc counter 8.49µM (no result: SMN2 splice enh, Luc counter)
CCOC(=O)c1sc(N)c(C(=O)OCC)c1C	Rab9 prom act inconclusive, NPC1 prom act inconclusive, FLuc counter 21µM, ELG1 genotoxic inconclusive (no result: SMN2 splice enh, Luc counter)
